Source: PubChem BioAssay
In the library only some 12% were active in any assay of this set; here they are far more common.
Pf growth 48h: inhibits P. falciparum growth in the first generation, 48 h. actives 5.9% (n = 310,000). Potency, µM (series often up to 28.7 µM), most hits filed as inhibitors. P. falciparum luciferase growth in erythrocytes, 48 h
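Firefly luciferase activity from engineered P. falciparum reports growth; inhibitors lower the luminescent signal. Cultures contained 2% hematocrit erythrocytes at 0.1% final parasitemia.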
AMA1 RON2 block: inhibitors of Plasmodium falciparum AMA1-RON2 interaction; AlphaScreen AMA1-biotinylated RON2 peptide binding; Potency, µM (titrated, usually from 58.2 µM), usual class: inhibitors; actives 0.2% (n = 360,000); also: nearly all actives have a fitted effect of over 45% in size
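AMA1 (3D7) with his tag at 25 nM final met compounds first, then biotinylated RON2 peptide at 25 nM; detection used donor plus acceptor beads, 10 µg/mL apiece, read by AlphaScreen after 30 min at room temperature.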
HCV inh: blocks hepatitis C virus; Huh7.5.1 HCVcc-Cre infection, luciferase reporter, 44 h; Potency, µM (top dose mostly 41.8 µM), usual class: inhibitors; actives 3.4% (n = 340,000)
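A cell-based infection assay in which seeded cells (1,000 per well) receive test compound after 4 h, are inoculated with HCVcc-Cre at approximately 0.5 moi, and are incubated 44 h before luminescence detection.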
Pf growth 96h: P. falciparum growth inhibition at 96 hour, primary screen for plastid delayed-death inhibitors. P. falciparum luciferase reporter growth, 96 h. Potency, µM (doses to about 28.7 µM), hits mostly inhibitors. actives 6.9% (n = 320,000)
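Cell-based qHTS: luciferase-tagged P. falciparum in erythrocytes (2% hematocrit, 0.05% parasitemia final) incubated with compounds for 96 hours, 37 C, 5% CO2; luciferase detection reagent then added and luminescence measured.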
SARS PLpro yeast: inhibitors of SARS-CoV papain-like protease in yeast. S. cerevisiae expressing SARS-CoV PLpro, growth rescue. Potency, µM (top dose mostly 32.9 µM), actives largely listed as activators. actives 0.19% (n = 330,000); calls by dose curve; also: nearly all actives have a fitted effect of over 55% in size
NS1 inh: influenza NS1 inhibition; Potency, µM (titrated, usually from 46.1 µM); actives 0.4% (n = 270,000); calls by dose curve; also: actives are rising curves; nearly all actives have a fitted effect of over 50% in size
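OD600 was taken as the measure of yeast growth restored by compound in an NS1-expressing S. cerevisiae strain. Cells had been washed out of glucose medium and diluted 1:100 into galactose -URA medium, pH 6.0.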
Large screens that a line does not name were inactive. Unless noted, calls follow the shape of the dose curve; as a rule, active = well fitted curve in the direction sought with a large enough effect; inconclusive = small, poorly fitted or top-dose-only effect, or another doubt; inactive = no such curve, though single readings can be large; an effect the other way counts as inactive or inconclusive.

COc1ccc(CN2CCOCCOCCN(Cc3ccc(OC)cc3)CCOCCOCC2)cc1	Pf growth 48h 13µM, HCV inh inconclusive, Pf growth 96h inconclusive
O=C(Nc1ccc(NC(=O)c2cccs2)c(Cl)c1)c1cccs1	HCV inh 11µM, Pf growth 96h inconclusive
CCCCn1c(NC(=O)c2ccccc2)c(C#N)c2nc3ccccc3nc21	Pf growth 48h 5.86µM, HCV inh inconclusive (no result: Pf growth 96h)
Cc1ccc(C)c(N2CCN(C(=O)CCS(=O)(=O)c3ccc4c(c3)NC(=O)C(C)S4)CC2)c1 (stereo unspecified)	Pf growth 48h inconclusive, HCV inh 2.8µM
COCCC(=O)N1CCC(Oc2ccc(C(=O)N3C[C@H]4CC[C@H]3C4)cc2)CC1	none
COCCCNC(=O)Cn1c(=O)oc2cc(S(=O)(=O)N3CC(C)CC(C)C3)ccc21 (stereo unspecified)	Pf growth 48h inconclusive
COc1cc(OC)c(OC)cc1CCC(C)NCCC(c1ccccc1)c1ccccc1 (stereo unspecified)	Pf growth 48h 4.1µM, AMA1 RON2 block inconclusive, HCV inh 7.9µM, Pf growth 96h 2.1µM
COCc1c(CCl)cnc(C)c1O	Pf growth 96h 9.28µM
CCOC(=O)c1sc(NC(=O)CN(CC(C)C)CC(C)C)c(C(=O)OCC)c1C	Pf growth 48h 2.3µM, NS1 inh inconclusive (no result: Pf growth 96h)
C(=N\Nc1nc(Nc2ccccc2)nc(Nc2ccccc2)n1)/c1cccnc1	Pf growth 48h 3.29µM, HCV inh inconclusive (no result: NS1 inh)
CCOC(=O)c1c(NC(=O)OC)sc(C(=O)N(CC)CC)c1C	Pf growth 48h 5.9µM, HCV inh inconclusive, Pf growth 96h inconclusive
CCCCn1c(N)c(S(=O)(=O)c2ccc(C)cc2)c2nc3ccccc3nc21	Pf growth 48h inconclusive, HCV inh inconclusive, Pf growth 96h 11.7µM, NS1 inh inconclusive
CCOc1ccc(Nc2nc(N)c([N+](=O)[O-])c(NCc3ccccc3)n2)cc1	Pf growth 48h 5.22µM, Pf growth 96h inconclusive
O=C(NNc1cc(Cl)ccc1Cl)c1cccs1	Pf growth 48h inconclusive, Pf growth 96h inconclusive
Cc1cc(C)c(C)c(S(=O)(=O)N2CCC(C(=O)NNC(=O)c3ccccc3O)CC2)c1C	HCV inh 7.08µM (no result: NS1 inh)
CCOC(=O)N1CCN(C(=O)C(=O)Nc2sc3c(c2C(N)=O)CC(C)(C)OC3)CC1	Pf growth 96h inconclusive
C=CCn1c(SCC(=O)Nc2ccc(OC)cc2)nc2ccccc2c1=O	NS1 inh inconclusive
CCC1Sc2ccc(S(=O)(=O)CCC(=O)Nc3ccc(C(=O)OC)cc3)cc2NC1=O (stereo unspecified)	SARS PLpro yeast inconclusive
COc1cccc(CCN2CCC(CNS(=O)(=O)c3cc(-c4cc(C)no4)ccc3OC)CC2)c1	Pf growth 48h 4.15µM, HCV inh 7.94µM, Pf growth 96h 10.4µM
CC(=O)NC12CC3CC(C1)CC(C(=O)OCC(=O)Nc1ncc(Cl)cc1Cl)(C3)C2	Pf growth 48h inconclusive, Pf growth 96h 12µM
O=C(Nc1ccc(S(=O)(=O)N2CCCC2)cc1)C1CC(=O)N(CCc2ccccc2)C1 (stereo unspecified)	none (no result: Pf growth 48h, HCV inh, Pf growth 96h, SARS PLpro yeast, NS1 inh)
Cc1ccc(NC(=O)c2cncc(Br)c2)nc1	none
COc1ccccc1/C=N/NC(=O)c1ccc(NC(=O)c2cccc([N+](=O)[O-])c2)cc1	Pf growth 48h 5.22µM (no result: AMA1 RON2 block, HCV inh, NS1 inh)
O=C(CCl)N=c1sccn1Cc1cccc2ccccc12	Pf growth 48h inconclusive, HCV inh 3.55µM, Pf growth 96h 1.47µM
O=C1c2oc3ccc(Cl)cc3c(=O)c2C(c2cccc(Br)c2)N1CCO (stereo unspecified)	Pf growth 48h 11.7µM, HCV inh inconclusive
O=C(NS(=O)(=O)Oc1cccc(Cl)c1Cl)OC[C@@H]1CCCN2CCCCC12 (stereo partly specified)	Pf growth 96h inconclusive
C[C@H]1COC2=C1C(=O)C(=O)c1c2ccc2c1CCCC2(C)C	Pf growth 48h inconclusive, AMA1 RON2 block 28.2µM, HCV inh inconclusive, Pf growth 96h inconclusive
COc1cc(NS(=O)(=O)c2ccc(NS(=O)(=O)c3ccc(C)cc3)cc2)nc(OC)n1	Pf growth 96h 1.9µM
CO[C@H]1C[C@@H]2CC[C@@H](C)[C@@](O)(O2)C(=O)C(=O)N2CCCC[C@H]2C(=O)O[C@H]([C@H](C)C[C@@H]2CC[C@@H](O)[C@H](OC)C2)CC(=O)[C@H](C)C=C(C)[C@@H](O)[C@@H](OC)C(=O)[C@H](C)C[C@H](C)C=CC=CC=C1C	Pf growth 48h 5.22µM, Pf growth 96h 0.928µM (no result: AMA1 RON2 block, HCV inh)
CCC(C(=O)Nc1ccc(S(=O)(=O)N2CCN(C)CC2)cc1)c1ccccc1 (stereo unspecified)	none (no result: Pf growth 48h, HCV inh, Pf growth 96h, SARS PLpro yeast, NS1 inh)
CCOC(=O)c1c(C)[nH]c(C(=O)OCC(=O)c2ccc3c(c2)NC(=O)CO3)c1C	Pf growth 48h inconclusive, Pf growth 96h inconclusive (no result: NS1 inh)
COc1ccccc1-c1cn[nH]c1-c1ccc(OCc2ccc([N+](=O)[O-])cc2)cc1O	Pf growth 48h inconclusive
O=C(C1=C[C@H](c2ccc(Br)cc2)C[C@H](OCCCCO)O1)N1CCN(Cc2ccc3c(c2)OCO3)CC1	Pf growth 48h 1.5µM, HCV inh inconclusive, Pf growth 96h 4.1µM
CN(Cc1ccccc1)C(=O)C1CCN(S(=O)(=O)c2ccc(-n3cnnn3)cc2)CC1	none
CCCC(=O)N(Cc1cc(=O)[nH]c2ccccc12)c1ccccc1OC	Pf growth 48h 7.4µM, Pf growth 96h 12µM
O=C(NCCc1c[nH]c2ccccc12)c1cc2sccc2n1Cc1ccccc1	HCV inh 5µM (no result: Pf growth 48h)
CN(C)CCn1c2ccccc2c2nc3ccc([N+](=O)[O-])cc3cc21	Pf growth 48h 1.9µM, Pf growth 96h inconclusive
COc1ccccc1C(=O)NC(=S)Nc1ccc(NC(=O)c2ccco2)cc1	Pf growth 48h inconclusive, Pf growth 96h 5.2µM
C[C@H]1[C@H](NC(=O)/C(=N/OC(C)(C)C(=O)O)c2csc(N)n2)C(=O)N1S(=O)(=O)O (stereo in doubt)	none (no result: AMA1 RON2 block, HCV inh, SARS PLpro yeast, NS1 inh)
CCOc1c(Br)cc(CNc2ccc(N3CCOCC3)cc2)cc1OC	HCV inh inconclusive, Pf growth 96h inconclusive
COc1ccccc1NC(=O)CSc1nc2c(sc3ccccc32)c(=O)n1CCN(C)C	Pf growth 96h inconclusive (no result: NS1 inh)
COCc1ccc(C(=O)NC2CCCc3c2cnn3-c2cc(C)cc(C)c2)s1 (stereo unspecified)	Pf growth 48h inconclusive, HCV inh 13µM, Pf growth 96h 7.4µM
CCC(CC)NCC(O)COc1ccc(Br)cc1 (stereo unspecified)	Pf growth 48h 3.7µM, HCV inh inconclusive, Pf growth 96h 7.38µM
OC(COc1ccc2c(c1)CCC2)Cn1cnc2ccccc21 (stereo unspecified)	Pf growth 48h 10.4µM, HCV inh inconclusive
CCCCC(CC)CNC(=O)C(Cc1ccccc1)NS(=O)(=O)c1ccc2c(c1)CCC(=O)N2 (stereo unspecified)	Pf growth 48h inconclusive, HCV inh inconclusive, Pf growth 96h 12µM (no result: NS1 inh)
Cc1cccc(OCC(=O)Nc2ccc3c(c2)nc(CCN2CCCCC2)n3C)c1	Pf growth 48h inconclusive, Pf growth 96h inconclusive, SARS PLpro yeast inconclusive
